# Measured values taken from the supplement of paper PMC4466140.
# Tests used:
# Assay in all cases: SPOT peptide array binding signal intensity (averaged, normalized) (arbitrary units (background-subtracted, floor 0; scale differs between SH3 domains)); higher = stronger binding of the SH3 domain to the peptide
# [1] = biological target: AgAbp1
# Description: (§1)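 GST-tagged SH3 domains from S. cerevisiae (Sc), A. gossypii (Ag), C. albicans (Ca) and S. pombe (Sp) were incubated at 10 ug/ml overnight at 4 C on cellulose SPOT membranes carrying 292 synthetic 15-mer peptides mined from the S. cerevisiae proteome (cysteines replaced by serines). Binding was detected with anti-GST antibody, HRP secondary and chemiluminescence, quantified with Genespotter, and reported as normalized spot intensities averaged over biological replicates.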
# [2] = biological target: AgBbc1
# Description: as §1
# [3] = biological target: AgBem1-D1
# Description: as §1
# [4] = biological target: AgBzz1-D1
# Description: as §1
# [5] = biological target: AgBzz1-D2
# Description: as §1
# [6] = biological target: AgCyk3
# Description: as §1
# [7] = biological target: AgFus1
# Description: as §1
# [8] = biological target: AgHof1
# Description: as §1
# [9] = biological target: AgHse1
# Description: as §1
# [10] = biological target: AgLsb1
# Description: as §1
# [11] = biological target: AgLsb4
# Description: as §1
# [12] = biological target: AgMyo5
# Description: as §1
# [13] = biological target: AgNbp2
# Description: as §1
# [14] = biological target: AgRvs167
# Description: as §1
# [15] = biological target: AgSho1
# Description: as §1
# [16] = biological target: AgSla1-D1-D2
# Description: as §1
# [17] = biological target: AgSla1-D3
# Description: as §1
# [18] = biological target: CaAbp1-D1
# Description: as §1
# [19] = biological target: CaAbp1-D2
# Description: as §1
# [20] = biological target: CaBbc1
# Description: as §1
# [21] = biological target: CaBem1-D1
# Description: as §1
# [22] = biological target: CaBzz1-D1
# Description: as §1
# [23] = biological target: CaBzz1-D2
# Description: as §1
# [24] = biological target: CaCyk3
# Description: as §1
# [25] = biological target: CaFus1
# Description: as §1
# [26] = biological target: CaHof1
# Description: as §1
# [27] = biological target: CaHse1
# Description: as §1
# [28] = biological target: CaLsb1
# Description: as §1
# [29] = biological target: CaLsb4
# Description: as §1
# [30] = biological target: CaMyo5
# Description: as §1
# [31] = biological target: CaNbp2
# Description: as §1
# [32] = biological target: CaRvs167
# Description: as §1
# [33] = biological target: CaRvs167-3
# Description: as §1
# [34] = biological target: CaSho1
# Description: as §1
# [35] = biological target: CaSla1-D1-D2
# Description: as §1
# [36] = biological target: CaSla1-D3
# Description: as §1
# [37] = biological target: ScAbp1
# Description: as §1
# [38] = biological target: ScBbc1
# Description: as §1
# [39] = biological target: ScBem1-D1
# Description: as §1
# [40] = biological target: ScBzz1-D1
# Description: as §1
# [41] = biological target: ScBzz1-D2
# Description: as §1
# [42] = biological target: ScCyk3
# Description: as §1
# [43] = biological target: ScFus1
# Description: as §1
# [44] = biological target: ScHof1
# Description: as §1
# [45] = biological target: ScHse1
# Description: as §1
# [46] = biological target: ScLsb1
# Description: as §1
# [47] = biological target: ScLsb2
# Description: as §1
# [48] = biological target: ScLsb3
# Description: as §1
# [49] = biological target: ScLsb4
# Description: as §1
# [50] = biological target: ScMyo3
# Description: as §1
# [51] = biological target: ScMyo5
# Description: as §1
# [52] = biological target: ScNbp2
# Description: as §1
# [53] = biological target: ScPex13
# Description: as §1
# [54] = biological target: ScRvs167
# Description: as §1
# [55] = biological target: ScSho1
# Description: as §1
# [56] = biological target: ScSla1-D1-D2
# Description: as §1
# [57] = biological target: ScSla1-D3
# Description: as §1
# [58] = biological target: SpAbp1-D1
# Description: as §1
# [59] = biological target: SpBbc1
# Description: as §1
# [60] = biological target: SpBzz1-D1
# Description: as §1
# [61] = biological target: SpBzz1-D2
# Description: as §1
# [62] = biological target: SpCyk3
# Description: as §1
# [63] = biological target: SpHof1
# Description: as §1
# [64] = biological target: SpHof1-2
# Description: as §1
# [65] = biological target: SpHof1-3
# Description: as §1
# [66] = biological target: SpHse1
# Description: as §1
# [67] = biological target: SpLsb1
# Description: as §1
# [68] = biological target: SpLsb4
# Description: as §1
# [69] = biological target: SpMyo1
# Description: as §1
# [70] = biological target: SpNbp2
# Description: as §1
# [71] = biological target: SpPex13
# Description: as §1
# [72] = biological target: SpRvs167
# Description: as §1
# [73] = biological target: SpSla1-D1-D2
# Description: as §1
# [74] = biological target: SpSla1-D3
# Description: as §1
binder,measurement,setting,value
GLRRARYKFPGQQKI,SPOT peptide array binding signal intensity,[1],36.5
same,SPOT peptide array binding signal intensity,[2],30
same,SPOT peptide array binding signal intensity,[3],75
same,SPOT peptide array binding signal intensity,[4],22.5
same,SPOT peptide array binding signal intensity,[5],26
same,SPOT peptide array binding signal intensity,[6],3
same,SPOT peptide array binding signal intensity,[7],230
same,SPOT peptide array binding signal intensity,[8],24.5
same,SPOT peptide array binding signal intensity,[9],283
same,SPOT peptide array binding signal intensity,[10],17.2
same,SPOT peptide array binding signal intensity,[11],32.5
same,SPOT peptide array binding signal intensity,[12],2
same,SPOT peptide array binding signal intensity,[13],55
same,SPOT peptide array binding signal intensity,[14],5.67
same,SPOT peptide array binding signal intensity,[15],22
same,SPOT peptide array binding signal intensity,[16],228
same,SPOT peptide array binding signal intensity,[17],3
same,SPOT peptide array binding signal intensity,[18],388
same,SPOT peptide array binding signal intensity,[19],257
same,SPOT peptide array binding signal intensity,[20],91.5
same,SPOT peptide array binding signal intensity,[21],11
same,SPOT peptide array binding signal intensity,[22],74.5
same,SPOT peptide array binding signal intensity,[23],69
same,SPOT peptide array binding signal intensity,[24],20.5
same,SPOT peptide array binding signal intensity,[25],254
same,SPOT peptide array binding signal intensity,[26],1
same,SPOT peptide array binding signal intensity,[27],11.5
same,SPOT peptide array binding signal intensity,[28],0.5
same,SPOT peptide array binding signal intensity,[29],13
same,SPOT peptide array binding signal intensity,[30],2.5
same,SPOT peptide array binding signal intensity,[31],140
same,SPOT peptide array binding signal intensity,[32],15.2
same,SPOT peptide array binding signal intensity,[33],105
same,SPOT peptide array binding signal intensity,[34],254
same,SPOT peptide array binding signal intensity,[35],75
same,SPOT peptide array binding signal intensity,[36],3
same,SPOT peptide array binding signal intensity,[37],36
same,SPOT peptide array binding signal intensity,[38],19
same,SPOT peptide array binding signal intensity,[39],24
same,SPOT peptide array binding signal intensity,[40],19
same,SPOT peptide array binding signal intensity,[41],22
same,SPOT peptide array binding signal intensity,[42],107
same,SPOT peptide array binding signal intensity,[43],244
same,SPOT peptide array binding signal intensity,[44],1.5
same,SPOT peptide array binding signal intensity,[45],854
same,SPOT peptide array binding signal intensity,[46],8.25
same,SPOT peptide array binding signal intensity,[47],5
same,SPOT peptide array binding signal intensity,[48],63
same,SPOT peptide array binding signal intensity,[49],13
same,SPOT peptide array binding signal intensity,[50],2
same,SPOT peptide array binding signal intensity,[51],4.5
same,SPOT peptide array binding signal intensity,[52],167
same,SPOT peptide array binding signal intensity,[53],8.5
same,SPOT peptide array binding signal intensity,[54],31
same,SPOT peptide array binding signal intensity,[55],296
same,SPOT peptide array binding signal intensity,[56],294
same,SPOT peptide array binding signal intensity,[57],5
same,SPOT peptide array binding signal intensity,[58],196
same,SPOT peptide array binding signal intensity,[59],2
same,SPOT peptide array binding signal intensity,[60],145
same,SPOT peptide array binding signal intensity,[61],0.5
same,SPOT peptide array binding signal intensity,[62],6
same,SPOT peptide array binding signal intensity,[63],180
same,SPOT peptide array binding signal intensity,[64],5
same,SPOT peptide array binding signal intensity,[65],199
same,SPOT peptide array binding signal intensity,[66],268
same,SPOT peptide array binding signal intensity,[67],26
same,SPOT peptide array binding signal intensity,[68],56
same,SPOT peptide array binding signal intensity,[69],1
same,SPOT peptide array binding signal intensity,[70],120
same,SPOT peptide array binding signal intensity,[71],16
same,SPOT peptide array binding signal intensity,[72],12.5
same,SPOT peptide array binding signal intensity,[73],1
same,SPOT peptide array binding signal intensity,[74],13
